RECQ1 inh: inhibitors of human RECQ1 DNA helicase | Potency, µM (top dose mostly 57.3 µM), without a hit: at the highest dose activity, negative = inhibition, hits mostly inhibitors | 240,000 tested, 0.54% active | RECQ1 DNA unwinding, red fluorescence kinetic read | AID 2549;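 further: plate controls were vehicle for no effect and no enzyme for full effect; nearly all actives have a fitted effect of over 30% in size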
Target sequence (P46063 whole entry, looked up): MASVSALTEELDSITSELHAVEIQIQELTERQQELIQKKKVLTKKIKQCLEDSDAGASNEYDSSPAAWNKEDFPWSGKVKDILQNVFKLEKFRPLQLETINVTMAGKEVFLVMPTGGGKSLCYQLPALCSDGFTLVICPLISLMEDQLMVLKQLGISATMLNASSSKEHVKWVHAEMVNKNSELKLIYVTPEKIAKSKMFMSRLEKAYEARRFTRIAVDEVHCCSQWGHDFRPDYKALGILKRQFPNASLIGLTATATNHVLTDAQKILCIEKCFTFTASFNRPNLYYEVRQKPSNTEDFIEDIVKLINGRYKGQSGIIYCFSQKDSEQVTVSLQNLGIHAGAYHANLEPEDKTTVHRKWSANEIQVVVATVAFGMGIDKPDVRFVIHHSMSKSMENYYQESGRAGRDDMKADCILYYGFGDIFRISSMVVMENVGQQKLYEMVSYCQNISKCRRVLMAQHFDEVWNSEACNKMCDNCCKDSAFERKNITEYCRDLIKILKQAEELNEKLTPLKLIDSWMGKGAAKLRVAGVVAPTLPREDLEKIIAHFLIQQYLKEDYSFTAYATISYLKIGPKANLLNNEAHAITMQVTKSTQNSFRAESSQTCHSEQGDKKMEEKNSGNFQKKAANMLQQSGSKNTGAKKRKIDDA
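50 nM RECQ1T1 preincubated 15 min with compound in Tris pH 8.0 buffer with MgCl2, DTT, Tween-20 and 2.5 ug/ml poly(dI-dC); started with 200 nM TAMRA/BHQ-2 forked duplex and 2 mM ATP. Unwinding read as fluorescence (525/598 nm), two reads 2 h apart.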
BLM helicase inh: inhibitors of human Bloom syndrome helicase BLM. P54132. 350,000 tested, 0.2% active. Potency, µM (highest dose often 56.1 µM), for the others: at the highest dose activity change, negative = inhibition, hits mostly inhibitors. AID 2528. recombinant BLM DNA unwinding, fluorescence dequenching;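 further: plate controls were vehicle for no effect and no enzyme for full effect; nearly all actives have a fitted effect of over 35% in size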
TDP1 block: blocks human tyrosyl-DNA phosphodiesterase 1; AID 485290; recombinant TDP1, AlphaScreen DNA substrate cleavage; 350,000 tested, 0.28% active; Potency, µM (top dose mostly 130 µM), for the others: at the highest dose activity change, negative = inhibition, actives largely listed as inhibitors; further: nearly all actives have a fitted effect of over 40% in size
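Recombinant human Tdp1 (E. coli-expressed, 1 nM final) preincubated with compounds 15 min at room temperature, then 5'-biotin/3'-phosphotyrosine-FITC DNA substrate (15 nM final) added for 5 min. AlphaScreen beads (10 ug/ml final) added 10 min; cleavage lowers signal.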
GCN5L2 inh: inhibitors of human GCN5L2 histone acetyltransferase. Q92830. GCN5L2 HAT assay, ThioGlo1 CoA-SH fluorescence. Potency, µM (highest dose often 58.9 µM), for the others: at the top dose activity change, negative = inhibition, actives largely listed as inhibitors. 390,000 tested, 0.21% active
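Preincubate 20nM GCN5L2 with compound 15 min, RT → add 50uM ThioGlo1 + 75uM H3(1-25) + 70uM acetyl-CoA → read fluorescence 0 and 20 min. Primary qHTS; fluorescent artifacts likely.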
APEX1 inh: blocks human APE1 abasic DNA cleavage; recombinant APE1, TAMRA/BHQ-2 abasic DNA cleavage fluorescence; Potency, µM (top dose mostly 65.8 µM), inactives show at the top dose activity change, negative = inhibition, actives largely listed as inhibitors; P27695; 350,000 tested, 0.35% active;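 further: plate controls were vehicle for no effect and reference inhibitor for full effect; nearly all actives have a fitted effect of over 55% in size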
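Incision of a quenched TAMRA/BHQ-2 THF abasic-site duplex (50 nM) by 0.75 nM APE1, after 15 min compound preincubation, measured as fluorescence increase over three 60 s reads. Values normalized to buffer, DMSO and NSC13755 control wells.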
JMJD2E inh: inhibitors of human JMJD2E histone demethylase; AID 2147; Potency, µM (highest dose often 57.1 µM), without a hit: top-dose activity change, negative = inhibition, actives largely listed as inhibitors; 230,000 tested, 1.6% active; JMJD2E catalytic domain, FDH-coupled NADH fluorescence (FDH is formaldehyde dehydrogenase);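 further: 0% = wells with enzyme and -100% = buffer wells without enzyme; nearly all actives have a fitted effect of over 50% in size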
* hit, by the source's call; [ ] = remark or other dose. The entries come from a sample that favours hits as a whole. Unless noted, the call rests on the fitted dose curve; in most records, active means well fitted curve in the direction sought with a large enough effect; inconclusive means small, poorly fitted or top-dose-only effect, or another doubt; inactive means no such curve, though single readings can be large; an effect the other way counts as inactive or inconclusive. Unless noted, on the % scale 0 is the no-effect control and ±100 the full control effect; potency means the concentration at half of the fitted maximal effect.

How did CCOC(=O)C1CCN(c2nc(-c3ccc(Br)cc3)cs2)CC1 do in these assays?
APEX1 inh: 56.4%

What do the screens show for `COc1ccccc1CNc1nc2c(S(=O)(=O)c3ccccc3)nnn2c2ccc(Cl)cc12`?
BLM helicase inh: -2.6%; TDP1 block: -2.0%; GCN5L2 inh: 25.1µM*

What do the screens show for `COc1ccc(Br)c2c1-c1nc(NC(=O)c3ccc(F)cc3)sc1C2`?
BLM helicase inh: -6.0%; TDP1 block: -2.5%; GCN5L2 inh: -6.6%

Results for COc1ccc2cc1Oc1cc3c(cc1OC)CC[N+](C)(C)C3Cc1ccc(cc1)Oc1c(OC)c(OC)cc3c1C(C2)[N+](C)(C)CC3 (stereo unspecified) ?
BLM helicase inh: 69.1%; GCN5L2 inh: 20µM*

What do the screens show for `O=c1c(O[C@@H]2O[C@H](CO)[C@@H](O)[C@H](O)[C@H]2O)c(-c2ccc(O)c(O)c2)oc2cc(O)cc(O)c12`?
RECQ1 inh: -23.0%; BLM helicase inh: -3.2%; TDP1 block: 2.9%; GCN5L2 inh: -19.9%; APEX1 inh: inconclusive; JMJD2E inh: 12.6µM*

How did N#CC1=C(S)N(c2ccccc2)C(c2ccc(-c3ccc(Cl)c(Cl)c3)o2)NC1=O (stereo unspecified) do in these assays?
RECQ1 inh: -2.9%; BLM helicase inh: 5.6%; TDP1 block: 8.8%; GCN5L2 inh: -25.4%; APEX1 inh: -2.5%; JMJD2E inh: 25.1µM*

What do the screens show for `Cc1n[nH]c(=S)n(NC(=O)/C=C/C(=O)Nn2c(=S)[nH]nc(C)c2=O)c1=O`?
RECQ1 inh: -19.6%; BLM helicase inh: -6.6%; TDP1 block: inconclusive; GCN5L2 inh: -2.2%; APEX1 inh: 7.94µM*; JMJD2E inh: inconclusive

How did COc1cccc(/C=N/Nc2nc(Nc3ccccc3)nc(-n3nc(C)cc3C)n2)c1O do in these assays?
RECQ1 inh: -12.4%; BLM helicase inh: -20.7%; TDP1 block: 12.7%; GCN5L2 inh: -7.3%; APEX1 inh: -8.8%; JMJD2E inh: 20µM*

What do the screens show for `Cc1cc(C)n(-c2nc(Nc3ccccc3)nc(-n3nc(C)cc3C)n2)n1`?
RECQ1 inh: -2.5%; BLM helicase inh: -12.1%; TDP1 block: 44.7µM*; GCN5L2 inh: -15.7%; APEX1 inh: -5.4%; JMJD2E inh: -4.8%

What do the screens show for `N=C(N)c1ccc(/C=C/c2ccc(C(=N)N)cc2O)cc1`?
RECQ1 inh: 13.3%; BLM helicase inh: 240.4%; TDP1 block: 5.7%; GCN5L2 inh: -14.5%; APEX1 inh: inconclusive; JMJD2E inh: 28.2µM*

How did COc1ccc(C2N=C(Nc3nc4ccccc4o3)NC3=C2C(=O)CC(C)(C)C3)cc1 (stereo unspecified) do in these assays?
TDP1 block: -0.4%

How did CCCn1c(O)c(/C=C2\C=NN=C2c2ccccc2)sc1=S do in these assays?
RECQ1 inh: inactive; BLM helicase inh: -5.3%; TDP1 block: 7.8%; GCN5L2 inh: 2.24µM*; APEX1 inh: 9.7%; JMJD2E inh: -2.6%

Results for CCCCCCCCCCCCCCCCCCCCCC(=O)Nc1ccn([C@@H]2O[C@H](CO)[C@@H](O)[C@@H]2O)c(=O)n1 ?
BLM helicase inh: -0.2%; GCN5L2 inh: -14.1%

Results for CCCC[C@H]1CCCO[C@@](C(=O)NCc2ccc(C)o2)(C(F)(F)F)C1 ?
RECQ1 inh: -0.6%; BLM helicase inh: -3.9%; TDP1 block: 5.0%; APEX1 inh: -2.4%

How did COc1ccc(S(=O)(=O)N2CCC(C(=O)NCc3cccnc3)CC2)cc1OC do in these assays?
BLM helicase inh: -0.8%; TDP1 block: 4.47µM*; GCN5L2 inh: -6.8%; APEX1 inh: 73.2%[12.4 µM]

How did Cc1nc(C(C)Nc2ncnc3ccc(-c4ccc5c(c4)OCO5)cc23)cs1 (stereo unspecified) do in these assays?
TDP1 block: -16.4%

What do the screens show for `C=C1C=C(C(F)F)n2ncc(C(=O)NCCc3ccc(OC)c(OC)c3)c2N1`?
APEX1 inh: 23.4%

Results for CN(C)C(=O)c1cn(CCC#N)nc1-c1ccc2ccccc2c1 ?
BLM helicase inh: 1.9%; GCN5L2 inh: -5.1%; APEX1 inh: 10.2%

What do the screens show for `O=c1cc(-c2ccc(O)c(O)c2)oc2cc(OC3OC(CO)C(O)C(O)C3O)cc(O)c12` (stereo unspecified)?
RECQ1 inh: 20µM*; BLM helicase inh: -15.6%; TDP1 block: 7.8%[56.1 µM]; APEX1 inh: inconclusive; JMJD2E inh: 11.2µM*

What do the screens show for `C[C@@H]1O[C@@H](OC[C@H]2O[C@@H](Oc3c(-c4ccc(O)c(O)c4)oc4cc(O)cc(O)c4c3=O)[C@H](O)[C@@H](O)[C@@H]2O)[C@H](O)[C@H](O)[C@H]1O`?
RECQ1 inh: -3.7%; BLM helicase inh: -6.4%; TDP1 block: 0.0%; GCN5L2 inh: -14.5%; APEX1 inh: inconclusive; JMJD2E inh: 14.1µM*

What do the screens show for `CC(C)C(=O)Nc1nc2c(ncn2[C@H]2CC(O)[C@@H](CO)O2)c(=O)[nH]1` (stereo partly specified)?
TDP1 block: 0.1%
